Neddylation inh = inhibitors of human cullin neddylation; inhibition, % at 25 µM; TR-FRET cullin neddylation, biochemical; actives 0.58% (n = 360,000); P61081+Q13564; in the data active = inhibition above about 36%
Target sequence (P61081 whole entry, looked up): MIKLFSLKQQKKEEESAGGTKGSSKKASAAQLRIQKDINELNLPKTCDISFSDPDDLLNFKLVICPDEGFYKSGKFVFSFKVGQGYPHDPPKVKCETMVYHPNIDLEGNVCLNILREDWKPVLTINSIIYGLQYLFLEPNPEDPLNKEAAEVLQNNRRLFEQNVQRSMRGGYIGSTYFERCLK
Target sequence (Q13564 whole entry, looked up): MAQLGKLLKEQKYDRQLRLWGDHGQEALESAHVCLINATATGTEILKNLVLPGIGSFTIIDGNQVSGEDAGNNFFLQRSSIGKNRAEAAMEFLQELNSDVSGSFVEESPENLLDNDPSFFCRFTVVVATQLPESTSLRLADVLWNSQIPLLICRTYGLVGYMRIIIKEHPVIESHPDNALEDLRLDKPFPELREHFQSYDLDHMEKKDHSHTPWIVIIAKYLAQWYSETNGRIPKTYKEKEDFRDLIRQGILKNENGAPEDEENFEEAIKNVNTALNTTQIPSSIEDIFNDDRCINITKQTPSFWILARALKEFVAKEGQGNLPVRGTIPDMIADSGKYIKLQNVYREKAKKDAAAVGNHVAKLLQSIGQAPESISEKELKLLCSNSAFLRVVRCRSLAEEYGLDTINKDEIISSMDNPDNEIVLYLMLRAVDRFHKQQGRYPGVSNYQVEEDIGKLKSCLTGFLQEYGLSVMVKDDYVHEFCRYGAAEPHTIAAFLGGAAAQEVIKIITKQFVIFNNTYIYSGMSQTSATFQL
Vif imaging = HIV Vif inhibition | HEK293T cells, Vif self-association by quenched fluorescence, imaging, 24 h | inhibition, % at 7.49 µM | actives 0.35% (n = 340,000) | AID 602346; in the data active = inhibition above about 50%, passing the limit was not always enough
dFosB activator = activators of mouse delta FosB homodimer | purified delta FosB, TAMRA-CDK5 oligo fluorescence polarization; percent of positive-control signal above neutral wells | AID 493131 | P13346 | actives 0.99% (n = 340,000) | activation, % at 25 µM;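 active = mean activation above about 17%, with every replicate also reaching it, limit read from the data, passing the limit was not always enough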
INS-1E GSIS act = GLuc luminescence reporter in INS-1E cells, primary screen for activators of glucose-dependent secretion of insulin; INS-1E GLuc reporter insulin secretion, 2-3 h; activation, % at 16.6 µM; actives 0.61% (n = 370,000);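 active = lowest replicate activation of at least 40%, so every replicate reaches that level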;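 also: 0% = median of neutral control wells and 100% = median of IBMX positive control wells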
A1 inh = inhibitors of the anti-apoptotic protein A1, read as caspase activation | MEF A1-2A-BIM cells, Caspase-Glo 3/7 luminescence, 3 h; percent of clofoctol response, vehicle zero | caspase activation, % (no concentration beside the values) | actives 0.066% (n = 330,000);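 active = over half of replicate activation scores above 10%, or exactly half above 10 with the replicate mean above 10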
* hit, by the source's call; i = inactive; . = no result given; + = active, no number; ! = not active in a repeat. Sampled rows, rich in hits. Any-hit rate of the full collection: about 1.9%.

SMILES	Neddylation inh	Vif imaging	dFosB activator	INS-1E GSIS act	A1 inh
O=C(CCN1C(=O)/C(=C/c2cccs2)SC1=S)Nc1ccccc1O	-24	-12	21*	2	0
CCc1ccc(OCCNc2cc(N3CCNC(C)C3)ccc2[N+](=O)[O-])cc1 (stereo unspecified)	-56	-1	45*	-38	2
CCOC(=O)c1cc(NC(=O)c2cnccn2)cc(C(=O)OCC)c1	-25	5	-7	86*	0
CC(=O)c1cc(-c2ccccc2)n(CC(=O)NC2CCCC2)c1C	-22	3	-6	.	0
CCS(=O)(=O)N1CC(=O)N2[C@@H](CO)[C@H](c3ccc(C#CC4CCCCC4)cc3)[C@@H]2C1	.	.	.	-18	.
CCC(=O)N(C)C[C@@H]1Oc2ncc(C#Cc3ccncc3)cc2C(=O)N([C@H](C)CO)C[C@H]1C	.	.	.	3	.
CC1=CC(=O)C=C(C)C1=NOS(=O)(=O)c1ccccc1	-17	28	-1	186*	.
N#Cc1c(-c2ccco2)cc(C2CC2)nc1N	.	-7	-22	71*	0
COc1ccc(-c2cn(CC[C@H]3CC[C@@H](NC(=O)CCN4CCCCC4)[C@@H](CO)O3)nn2)cc1	.	.	.	8	.
CN1CCN(C(=O)C[C@H]2CC[C@@H]3[C@H](COc4ccc(NC(=O)C5CC5)cc4C(=O)N3C)O2)CC1	.	.	.	2	.
COc1ccc(CN(C)C[C@H]2Oc3ccc(NC(=O)Cn4cnnn4)cc3C(=O)N([C@@H](C)CO)C[C@H]2C)cc1	.	.	.	2	.
COc1ccc(S(=O)(=O)N[C@H]2CC[C@H](CC(=O)O)O[C@H]2CO)cc1	.	.	.	15	.
CCS(=O)(=O)c1ncc(Cl)c(C(=O)Nc2ccc(S(=O)(=O)N(C)c3ccccc3)cc2)n1	-12	13	-3	25	13*
COc1ccc(NC(=O)N(C)C[C@@H]2Oc3c(NS(=O)(=O)c4ccc(OC)cc4)cccc3C(=O)N([C@H](C)CO)C[C@H]2C)cc1	.	.	.	0	.
CC(C)c1cn(CC[C@@H]2CC[C@H](NC(=O)C3CC3)[C@H](CO)O2)nn1	.	.	.	1	.
CN(C)CCNC(=O)c1cc2c(s1)-c1ccc(Cl)cc1SC2	.	-20	-20	228*	1
O=C(c1ccccc1)c1ccc2ccccc2n1	-28	.	2	50*	0
COCC(=O)Nc1ccc2c(c1)C(=O)N(C)[C@H]1CC[C@@H](CC(=O)NCc3ccccc3Cl)O[C@@H]1CO2	.	.	.	0	.
Cc1cc(C(=O)Nc2cccc(O)c2)c(C)o1	6	-6	2	57*	0
CCNc1nc(Oc2ccc(C#N)cc2)cc(C(F)(F)F)n1	16	3	-8	105*	1
O=C(NCc1ccc(F)cc1)[C@@H]1[C@@H](CO)[C@@H]2Cn3c(ccc(-c4cccnc4)c3=O)[C@H]1N2	.	.	.	2	.
O=C(NNC(=O)c1cc2cc3ccccc3nc2s1)c1cccc(C(F)(F)F)c1	17	-1	5	75*	-1
COc1ccc(C(=O)COC(=O)C2CC3CCCC(C2)C3=O)cc1Br (stereo unspecified)	3	9	-9	58*	0
CCN1CC=C2C(C1)C(c1ccc(Cl)s1)C(C#N)=C(N)C2(C#N)C#N (stereo unspecified)	8	87*	-6	-13	-1
CC[N+]1(C)CCC(O)(c2ccc(OC)cc2)C(C(=O)c2ccc(OC)cc2)C1 (stereo unspecified)	5	1	-5	214*	.
SMILES	Neddylation inh	Vif imaging	dFosB activator	INS-1E GSIS act	A1 inh
C[C@@H]1CN([C@@H](C)CO)C(=O)c2cc(NC(=O)NC3CCCCC3)ccc2O[C@@H](C)CCCCO[C@@H]1CN(C)S(=O)(=O)c1cn(C)cn1	.	.	.	13	.
Cc1noc(C)c1NC(=O)Nc1ccc2c(c1)C(=O)N([C@@H](C)CO)C[C@@H](C)[C@@H](CN(C)C(=O)NC1CCCCC1)OCCCC[C@@H](C)O2	.	.	.	13	.
O=[N+]([O-])c1ccc(N2CCN(S(=O)(=O)c3ccc(Cl)cc3)CC2)cc1NCC1CCCO1 (stereo unspecified)	0	57*	0	-6	1
Cc1ccc(-c2csc(NC(=O)CCCc3cccs3)n2)cc1	-5	-3	10	98*	0
N#CC1=C(N)Oc2nc(-c3ccccc3)[nH]c2C1c1cccnc1 (stereo unspecified)	-4	.	-6	48*	0
COc1ccc(-c2cc3cc(OC)c(OC)cc3cn2)cc1OC	-10	2	-11	7	-1

Source: PubChem (several laboratories)
